High-throughput results: PubChem, several laboratories
CYP2C19 act: cytochrome P450 2C19 (human) activation | 96,000 tested, under 10 active | recombinant CYP2C19, luciferin-H EGE luminescence; active compounds read high; 0 = fully inhibited enzyme, 1 = untreated enzyme | AID 1025 | activation factor at 5 µM;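 active = activation factor of at least 2 at 5 µM in the primary screen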;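 note: 0 = wells with 2.5 mM tranylcypromine and 1 = vehicle-only wells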
Target sequence (P33261 whole entry, looked up): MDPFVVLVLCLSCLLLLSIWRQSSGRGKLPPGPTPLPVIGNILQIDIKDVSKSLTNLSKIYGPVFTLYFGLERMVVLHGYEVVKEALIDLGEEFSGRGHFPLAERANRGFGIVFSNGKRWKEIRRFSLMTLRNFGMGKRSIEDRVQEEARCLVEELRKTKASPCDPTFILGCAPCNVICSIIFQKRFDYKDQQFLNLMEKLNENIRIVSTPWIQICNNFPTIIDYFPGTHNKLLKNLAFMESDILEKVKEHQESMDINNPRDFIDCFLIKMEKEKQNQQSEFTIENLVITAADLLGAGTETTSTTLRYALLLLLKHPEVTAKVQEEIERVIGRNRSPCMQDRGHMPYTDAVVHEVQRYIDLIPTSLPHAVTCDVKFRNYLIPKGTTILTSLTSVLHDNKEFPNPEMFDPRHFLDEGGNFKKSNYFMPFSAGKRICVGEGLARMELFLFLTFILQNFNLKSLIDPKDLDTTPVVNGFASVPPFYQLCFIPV
CYP2C9 inh: human CYP2C9 inhibition; CYP2C9 Supersomes, luciferin-H conversion, luminescence; inhibition, % at 5 µM; P11712; 96,000 compounds, 20% hits; AID 777;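 active = blocking of liver enzyme CYP2C9 beyond about 50% at 5 µM, limit read from the data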
CYP2C19 inhib: human CYP2C19 inhibition. P33261. CYP2C19 Supersomes, luciferin-H EGE luminescence, 30 min. inhibition, % at 5 µM. 96,000 compounds, 21% hits. AID 778;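 active = CYP2C19 inhibition above a set limit at 5 µM in the primary screen, cut at about 50% in these data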;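 note: plate controls were negative control wells for no effect and 2.5 mM tranylcypromine positive control for full effect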
CYP2C9 activ: increases human cytochrome P450 2C9 activity | recombinant CYP2C9, luciferin-H conversion, luminescence; active compounds read high; factor 1 = untreated enzyme, 0 = blocked | activation factor at 5 µM | 96,000 compounds, 1.4% hits | AID 1024;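 active = activation factor of 2 or more for CYP2C9 at a 5 µM dose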;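 note: 0 = sulfaphenazole-blocked wells and 1 = vehicle-only wells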
Cav32 inh: human Cav3.2 channel inhibition, primary screen; O95180; Cav3.2-expressing cells, Fluo-4 calcium fluorescence FDSS; active compounds read low; B-score at 10 µM; 100,000 compounds, 4% hits;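 active = single-dose well whose peak fluorescence ratio is a statistical outlier from its plate by either plate-standardised score or position-corrected B-score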
* marks the source's active call; other numbers are inactive results; . = not tested or not shown. An excerpt weighted towards active compounds, which were near 27% of everything screened.

SMILES	CYP2C19 act	CYP2C9 inh	CYP2C19 inhib	CYP2C9 activ	Cav32 inh
CCN1CCCC1CNC(=O)c1cc2c(C)nc3ccccc3c2o1 (centres undefined)	1.1	-3	-14	1	-0.0072
CC(C)OCCCNC(=O)c1sc(=S)n(C)c1N	0.4	67*	57*	0.3	-0.16
CCOc1cccc(-c2cc(-c3n[nH]c(=S)n3CC)c3ccccc3n2)c1	0.8	32	24	0.7	-3.9
COc1ccc(SC[C@H](CC(C)C)N2CCN(CCc3ccccc3)CCC2=O)cc1	.	.	.	.	-2.5
CCC1CCc2c(sc(NC(=O)CSc3nc(-c4ccco4)cc(C(F)(F)F)n3)c2C#N)C1 (centres undefined)	0.3	89*	69*	0.1	-0.15
CCCCC(CC)CNC(=O)CN(C)S(=O)(=O)c1cccc2nsnc12 (centres undefined)	0.8	26	23	0.7	-3.1
Cc1cc(Oc2ccccc2F)nc(NCc2ccccc2)n1	1	-3	5	1	-2.6
CCOC(=O)C1=NN(C(=O)Nc2cccc(C(F)(F)F)c2)C2C(=O)N(c3cccc(C(F)(F)F)c3)C(=O)C12 (centres undefined)	0.6	45	35	0.6	-5.7*
CCCc1ccc(-c2c(C)sc(N)c2C#N)cc1	0.7	68*	31	0.3	-0.64
Cc1c(C(=O)N2CCC(C(N)=O)CC2)sc(N)c1C#N	1	0	-2	1	-2.3
CCCCNC(=O)NC1C(NC(=O)NCCCC)N(C)C(=O)N1C (centres undefined)	1.1	1	-8	1	0.9
CSc1nc(C)cc(OCNC(=O)c2cccs2)n1	0.7	9	27	0.9	.
CCCC1Cc2c(sc3nc(SC)nc(N)c23)CO1 (centres undefined)	0.6	11	38	0.9	-0.66
O=C(OCc1ccccc1)c1ccccc1	.	.	.	.	0.016
CCOC(=O)/C=c1\s/c(=C\c2c(OCC)ccc3ccccc23)c(=O)n1CC(=O)NCC1CCCO1 (centres undefined)	0.1	70*	93*	0.3	-6.4*
CCN(CCNC(=O)C1CCN(S(=O)(=O)c2cccc3cccnc23)CC1)c1ccccc1	0.7	-199	32	3*	-3.1
COc1ccc(C(NC(=O)CC(C)C)NC(=O)CC(C)C)cc1OC	1.1	4	-7	1	-0.66
Cc1ccc(NC(=S)/C(=C(\[O-])c2ccc(C)c([N+](=O)[O-])c2)[n+]2ccccc2)cc1C	0.6	69*	38	0.3	-0.69
O=C1OCCC1N1C(=O)c2ccccc2S1(=O)=O (centres undefined)	1.1	-2	-8	1	0.3
O=S(=O)(NCc1ccco1)c1cccc(S(=O)(=O)N2CCCCC2)c1	0.6	9	35	0.9	0.84
COc1ccc(C(=O)Nn2c(SCC(=O)NCc3ccccc3)nc3ccccc3c2=O)cc1	0.9	74*	5	0.3	-0.029
COc1ccc(NC(=O)n2nc(OC(=O)c3cccs3)cc2N)cc1	.	.	.	.	0.52
O=C(NNC(=O)C1CC1c1ccccc1)Nc1cccc(Cl)c1 (centres undefined)	0.8	13	22	0.9	-0.29
Cc1ccc2nc(-c3sc4nc(C)cc(C)c4c3N)[nH]c2c1	.	.	.	.	0.014
COc1ccc(CCNC(=O)NC(C(F)(F)F)C(F)(F)F)cc1OC	0.8	4	23	1	0.024
SMILES	CYP2C19 act	CYP2C9 inh	CYP2C19 inhib	CYP2C9 activ	Cav32 inh
COc1cc(OC)c(C(=O)Nc2ccc(S(=O)(=O)Nc3ncccn3)cc2)cc1OC	1.1	3	-5	1	0.039
CCn1cnc2cc(NCc3ccc(OC)cc3)ccc21	0.3	7	73*	0.9	0.78
CCN(CC)C(=O)CSc1nnc(-c2ccco2)o1	.	.	.	.	0.26
COc1cccc(CC(NC(C)=O)C(=O)NC2CCN(S(=O)(=O)c3ccc4ccccc4c3)CC2)c1 (centres undefined)	1	-5	-1	1	-0.013
Cc1ccc(S(=O)(=O)N2CCCCC2)cc1C(=O)Nc1ccc(N2CCOCC2)cc1	0.9	5	8	1	1.4
COc1ccc(C2C=C(c3ccccc3)Nc3nnnn32)cc1 (centres undefined)	0.1	74*	90*	0.3	-0.13
CN(c1ccccc1C(=O)N1CCc2ccccc2C1)S(C)(=O)=O	0.1	84*	93*	0.2	-0.22
N#CC1C(=O)NC(N2CCN(c3ccccc3)CC2)=NC12CCCCC2 (centres undefined)	0.9	21	11	0.8	0.44
CN(C)S(=O)(=O)n1ccnc1	1.1	-4	-6	1	0.46
COc1cccc2c1OC1(C)CC2NC(=O)N1Cc1ccccc1 (centres undefined)	0.7	-20	29	1.2	-0.0076
O=c1c2cnn(-c3ccccc3)c2nc(-c2cccs2)n1-c1ccc(Br)cc1	.	.	.	.	-2
O=C(CN1CCC(n2nnc3cc(F)ccc32)CC1)N1CCc2ccccc2C1	0.5	14	52*	0.9	-0.43
O=[N+]([O-])c1ccccc1CNC(Cc1ccccc1)c1ccccc1 (centres undefined)	0.1	40	90*	0.6	-1
CCOC(=O)c1ccccc1NC(=O)Cc1ccccc1OC	.	.	.	.	-1.8
CCc1c(C)c(C#N)c2nc3ccccc3n2c1NCCN(C)C	1	22	4	0.8	2.4
CCn1c(C)c(C)c2cc(C(=O)Nc3cccc(Cl)c3)ccc21	0.9	-140	14	2.4*	.
O=C(Nc1ccc(N2CCN(C(=O)c3cccs3)CC2)c(Cl)c1)c1ccco1	0.7	54*	32	0.5	0.7
Cc1cccc(C)c1NC(=O)C(c1ccc(Cl)cc1Cl)N1CCCCC1 (centres undefined)	0.9	27	13	0.7	-5*
Cc1ccccc1-c1noc(-c2ccccc2C(=O)N2CCCC2)n1	0.4	84*	63*	0.2	-0.99
Cc1ccc2c(CN3CCN(S(=O)(=O)c4ccc5c(c4)OCCO5)CC3)cc(=O)oc2c1C	0.3	70*	71*	0.3	-2
O=C(Nc1ccc(-c2nc3cc(NC(=O)c4cccs4)ccc3o2)cc1)c1cccs1	1	-4	-3	1	1.1
O=C(COC(=O)c1cccc(S(=O)(=O)NCc2ccccc2)c1)Nc1ccccc1OC(F)F	0.4	21	60*	0.8	-2.4
